# According to PubChem BioAssay (EPA / NIEHS):
# Inconclusive results are not listed. Activity calls are given as the source filed them. Rule for the calls: active = hit-call score of the fitted dose curve at least 0.9, where 1 is the maximum; inconclusive = response in the unintended direction; inactive = score below 0.9.
# Molecular target: human Protein Tyrosine Phosphatase Non-receptor Type 6 (PTPN6), PTPN6 (gene 5777) (UniProt P29350)
# Assay: NVS_ENZ_hPTPN6: NovaScreen (NVS) Enzymatic Assay for human Protein Tyrosine Phosphatase Non-receptor Type 6 (PTPN6) (AID 2283210)
# How it was run: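 Recombinant human PTPN6 from SF9 cells, enzyme activity followed by fluorescence after mobility-shift separation of substrate and product at 1.33 h. Chemicals first tested at a single 25 uM in duplicate, then confirmed across concentration series; loss of signal relative to DMSO.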
# human Protein Tyrosine Phosphatase Non-receptor Type 6 (PTPN6), PTPN6 (gene 5777), sequence (P29350 whole entry, looked up): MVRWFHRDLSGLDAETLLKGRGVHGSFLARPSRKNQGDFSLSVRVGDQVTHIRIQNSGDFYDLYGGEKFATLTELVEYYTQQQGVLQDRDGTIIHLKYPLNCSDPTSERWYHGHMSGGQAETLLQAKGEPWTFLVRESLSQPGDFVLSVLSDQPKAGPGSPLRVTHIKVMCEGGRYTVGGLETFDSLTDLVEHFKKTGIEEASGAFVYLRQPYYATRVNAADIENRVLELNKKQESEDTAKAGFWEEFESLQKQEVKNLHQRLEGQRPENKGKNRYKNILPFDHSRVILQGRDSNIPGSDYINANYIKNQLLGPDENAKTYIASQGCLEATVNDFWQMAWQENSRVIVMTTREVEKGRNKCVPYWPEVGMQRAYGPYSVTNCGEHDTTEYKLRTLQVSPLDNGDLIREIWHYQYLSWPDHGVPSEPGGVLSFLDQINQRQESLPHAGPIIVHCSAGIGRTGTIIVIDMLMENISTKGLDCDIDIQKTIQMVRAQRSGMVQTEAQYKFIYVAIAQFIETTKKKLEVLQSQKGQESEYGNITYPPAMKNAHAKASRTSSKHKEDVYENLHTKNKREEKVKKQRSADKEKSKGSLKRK
SMILES,outcome,AC50
CCCCOC(=O)c1ccccc1C(=O)O,inactive,–
S=C1NCCN1,inactive,–
CN(C)[C@@H]1C(=O)C(C(N)=O)=C(O)[C@@]2(O)C(=O)C3=C(O)c4c(O)cccc4[C@@](C)(O)[C@H]3[C@H](O)[C@@H]12,–,41.4 µM (active)

# Molecular target: human Protein Tyrosine Phosphatase Receptor Type F (PTPRF), PTPRF (gene 5792) (UniProt P10586)
# Assay: NVS_ENZ_hPTPRF: NovaScreen (NVS) Enzymatic Assay for human Protein Tyrosine Phosphatase Receptor Type F (PTPRF) (AID 2283213)
# How it was run: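 Cell-free fluorescence enzyme assay with recombinant protein and substrate; product separated by electrophoretic mobility shift. Read 1 h after dosing, single 25 uM duplicate screen, then concentration-response up to 50 uM; loss of signal vs DMSO.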
row,SMILES,outcome
1,CCCCSP(=O)(SCCCC)SCCCC,inactive
2,S=C1NCCN1,inactive
3,CC(=NC#N)N(C)Cc1ccc(Cl)nc1,inactive

# Molecular target: human Rho Associated Coiled-coil Containing Protein Kinase 1 (ROCK1), ROCK1 (gene 6093) (UniProt Q13464)
# Sequence (Q13464 whole entry, looked up): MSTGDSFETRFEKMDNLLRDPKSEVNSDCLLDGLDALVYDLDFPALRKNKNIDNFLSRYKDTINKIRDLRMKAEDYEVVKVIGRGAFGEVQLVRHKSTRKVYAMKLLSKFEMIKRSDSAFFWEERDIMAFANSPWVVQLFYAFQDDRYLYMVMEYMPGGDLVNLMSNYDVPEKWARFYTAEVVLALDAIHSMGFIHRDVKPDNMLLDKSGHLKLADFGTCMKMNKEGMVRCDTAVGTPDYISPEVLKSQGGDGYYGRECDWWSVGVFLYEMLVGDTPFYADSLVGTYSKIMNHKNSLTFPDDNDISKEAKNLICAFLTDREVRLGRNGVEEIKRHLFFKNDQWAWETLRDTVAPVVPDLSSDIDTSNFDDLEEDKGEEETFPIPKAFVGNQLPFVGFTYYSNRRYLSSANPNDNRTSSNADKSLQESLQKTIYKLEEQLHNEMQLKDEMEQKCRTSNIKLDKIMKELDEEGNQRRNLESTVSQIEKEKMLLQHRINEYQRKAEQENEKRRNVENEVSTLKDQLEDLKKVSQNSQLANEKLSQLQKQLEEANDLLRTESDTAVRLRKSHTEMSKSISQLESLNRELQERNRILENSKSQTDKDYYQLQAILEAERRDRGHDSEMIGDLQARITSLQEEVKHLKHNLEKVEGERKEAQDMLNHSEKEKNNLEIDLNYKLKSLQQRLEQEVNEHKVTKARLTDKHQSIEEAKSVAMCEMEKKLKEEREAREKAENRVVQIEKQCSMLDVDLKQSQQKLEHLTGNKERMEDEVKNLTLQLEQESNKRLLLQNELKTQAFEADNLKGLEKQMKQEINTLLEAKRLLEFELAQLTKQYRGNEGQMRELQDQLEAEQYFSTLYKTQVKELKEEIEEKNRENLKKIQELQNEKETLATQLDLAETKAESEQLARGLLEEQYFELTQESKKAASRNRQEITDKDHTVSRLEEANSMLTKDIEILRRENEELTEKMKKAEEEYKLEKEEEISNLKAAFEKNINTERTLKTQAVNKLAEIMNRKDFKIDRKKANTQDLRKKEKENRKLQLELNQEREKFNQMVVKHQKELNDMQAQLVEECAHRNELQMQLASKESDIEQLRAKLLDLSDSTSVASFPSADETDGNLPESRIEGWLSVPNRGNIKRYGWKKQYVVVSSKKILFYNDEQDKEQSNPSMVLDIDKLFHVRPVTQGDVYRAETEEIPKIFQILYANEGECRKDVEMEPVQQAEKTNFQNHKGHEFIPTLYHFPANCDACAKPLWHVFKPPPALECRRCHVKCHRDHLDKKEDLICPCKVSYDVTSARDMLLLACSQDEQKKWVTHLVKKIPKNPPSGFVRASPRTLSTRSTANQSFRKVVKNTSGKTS
# Assay: NVS_ENZ_hROCK1: NovaScreen (NVS) Enzymatic Assay for human Rho Associated Coiled-coil Containing Protein Kinase 1 (ROCK1) (AID 2283214)
# How it was run: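 Compounds first run in duplicate at 25 uM against recombinant human ROCK1, then followed in concentration series. Kinase activity was read 1 h post-dosing by fluorescence with mobility-shift separation, as signal loss relative to DMSO.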
row,SMILES,outcome
1,CNC(=O)ON=C(SC)C(=O)N(C)C,inactive
2,CCC(=O)Nc1ccc(Cl)c(Cl)c1,inactive
3,CN(C)[C@@H]1C(=O)C(C(N)=O)=C(O)[C@@]2(O)C(=O)C3=C(O)c4c(O)cccc4[C@@](C)(O)[C@H]3[C@H](O)[C@@H]12,inactive
4,CC1(C(=O)Nc2ccc(O)c(Cl)c2Cl)CCCCC1,inactive

# Molecular target: human Protein Tyrosine Phosphatase Receptor Type M (PTPRM), PTPRM (gene 5797) (UniProt P28827)
# Sequence (P28827 whole entry, looked up): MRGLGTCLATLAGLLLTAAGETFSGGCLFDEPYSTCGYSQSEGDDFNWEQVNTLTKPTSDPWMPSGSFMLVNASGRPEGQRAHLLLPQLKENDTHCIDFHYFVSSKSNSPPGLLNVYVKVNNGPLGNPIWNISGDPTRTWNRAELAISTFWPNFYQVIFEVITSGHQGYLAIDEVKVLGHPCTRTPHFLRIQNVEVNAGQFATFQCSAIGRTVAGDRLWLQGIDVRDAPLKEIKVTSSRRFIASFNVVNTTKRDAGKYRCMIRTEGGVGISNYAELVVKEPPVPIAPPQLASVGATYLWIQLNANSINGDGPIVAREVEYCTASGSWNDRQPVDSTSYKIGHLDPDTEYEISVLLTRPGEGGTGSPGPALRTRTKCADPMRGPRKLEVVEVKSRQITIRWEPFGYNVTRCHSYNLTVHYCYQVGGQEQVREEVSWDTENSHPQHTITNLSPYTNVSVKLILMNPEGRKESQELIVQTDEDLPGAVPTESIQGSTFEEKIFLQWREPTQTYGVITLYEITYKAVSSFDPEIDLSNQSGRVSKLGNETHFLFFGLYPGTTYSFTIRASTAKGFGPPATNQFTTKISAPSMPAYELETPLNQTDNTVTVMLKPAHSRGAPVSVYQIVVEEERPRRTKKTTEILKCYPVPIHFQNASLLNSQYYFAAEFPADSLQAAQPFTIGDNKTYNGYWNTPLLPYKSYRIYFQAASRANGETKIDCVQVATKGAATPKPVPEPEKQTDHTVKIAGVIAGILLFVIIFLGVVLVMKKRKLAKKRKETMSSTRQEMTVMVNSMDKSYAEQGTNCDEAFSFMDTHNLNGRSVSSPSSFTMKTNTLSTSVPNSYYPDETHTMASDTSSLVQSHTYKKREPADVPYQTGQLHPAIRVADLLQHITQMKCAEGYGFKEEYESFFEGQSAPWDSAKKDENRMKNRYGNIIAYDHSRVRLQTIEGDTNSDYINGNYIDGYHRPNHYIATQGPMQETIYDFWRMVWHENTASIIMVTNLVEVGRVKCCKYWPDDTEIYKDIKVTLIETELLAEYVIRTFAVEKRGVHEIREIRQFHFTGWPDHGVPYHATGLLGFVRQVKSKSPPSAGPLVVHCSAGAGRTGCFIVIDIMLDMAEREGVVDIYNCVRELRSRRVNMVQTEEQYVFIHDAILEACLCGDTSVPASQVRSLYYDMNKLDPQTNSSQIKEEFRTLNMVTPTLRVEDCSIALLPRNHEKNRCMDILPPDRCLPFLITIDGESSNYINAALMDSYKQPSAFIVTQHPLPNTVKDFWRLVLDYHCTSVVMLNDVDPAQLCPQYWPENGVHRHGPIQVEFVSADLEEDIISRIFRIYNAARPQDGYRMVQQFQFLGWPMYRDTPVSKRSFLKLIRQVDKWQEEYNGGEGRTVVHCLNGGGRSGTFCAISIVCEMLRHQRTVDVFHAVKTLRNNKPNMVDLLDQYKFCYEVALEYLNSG
# Assay: NVS_ENZ_hPTPRM: NovaScreen (NVS) Enzymatic Assay for human Protein Tyrosine Phosphatase Receptor Type M (PTPRM) (AID 2283215)
# How it was run: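 Read-out is fluorescence after electrophoretic separation of substrate and product, taken 1.33 h post-dosing with recombinant enzyme. Compounds screened at 25 uM in duplicate, then concentration series for actives; activity as signal loss relative to DMSO.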
SMILES,outcome,AC50
COP(=O)(OC)OC(Br)C(Cl)(Cl)Br (stereo not drawn),inactive,–
O=[N+]([O-])c1cc(C(F)(F)F)c(Cl)c([N+](=O)[O-])c1Nc1ncc(C(F)(F)F)cc1Cl,inactive,–
Nc1c(Cl)cc([N+](=O)[O-])cc1Cl,inactive,–
CC[C@H](C)[C@H]1O[C@]2(C=C[C@@H]1C)C[C@@H]1C[C@@H](C/C=C(\C)[C@@H](O[C@H]3C[C@H](OC)[C@@H](O[C@H]4C[C@H](OC)[C@@H](NC)[C@H](C)O4)[C@H](C)O3)[C@@H](C)/C=C/C=C3\CO[C@@H]4[C@H](O)C(C)=C[C@@H](C(=O)O1)[C@]34O)O2,–,9.67 µM (active)
CC1(C(=O)Nc2ccc(O)c(Cl)c2Cl)CCCCC1,inactive,–
N#CSCSC#N,inactive,–

# Molecular target: human Raf-1 Proto-Oncogene, serine/threonine Kinase (RAF1), RAF1 (gene 5894) (UniProt P04049)
# Sequence (P04049 whole entry, looked up): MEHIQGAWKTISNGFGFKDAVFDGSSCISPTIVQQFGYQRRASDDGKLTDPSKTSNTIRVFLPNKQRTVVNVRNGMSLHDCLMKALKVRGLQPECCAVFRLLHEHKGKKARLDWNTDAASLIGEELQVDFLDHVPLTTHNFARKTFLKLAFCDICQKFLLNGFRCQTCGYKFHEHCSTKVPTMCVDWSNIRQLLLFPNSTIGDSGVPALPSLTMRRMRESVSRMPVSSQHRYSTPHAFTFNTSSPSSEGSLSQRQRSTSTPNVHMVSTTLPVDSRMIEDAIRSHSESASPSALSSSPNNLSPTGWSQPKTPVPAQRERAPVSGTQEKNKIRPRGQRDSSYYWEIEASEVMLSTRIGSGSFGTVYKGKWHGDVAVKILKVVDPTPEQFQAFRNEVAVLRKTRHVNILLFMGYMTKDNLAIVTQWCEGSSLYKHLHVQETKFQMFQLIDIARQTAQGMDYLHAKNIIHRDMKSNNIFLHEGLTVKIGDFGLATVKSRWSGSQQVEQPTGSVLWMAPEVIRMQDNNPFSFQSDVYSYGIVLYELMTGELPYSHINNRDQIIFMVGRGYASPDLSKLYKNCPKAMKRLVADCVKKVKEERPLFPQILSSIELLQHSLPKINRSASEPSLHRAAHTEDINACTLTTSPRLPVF
# Assay: NVS_ENZ_hRAF1: NovaScreen (NVS) Enzymatic Assay for human Raf-1 Proto-Oncogene, serine/threonine Kinase (RAF1) (AID 2283216)
# How it was run: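 Single-point screening at 25 uM (duplicate), followed by singleton concentration-response to 50 uM maximum for chemicals exceeding threshold. Enzyme activity from fluorescent substrate-product mobility-shift separation after 1 h, relative to DMSO.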
SMILES,outcome,AC50
CCCOCC(=Nc1ccc(Cl)cc1C(F)(F)F)n1ccnc1,inactive,–
CN(C)C(=O)Nc1cccc(C(F)(F)F)c1,inactive,–
CN(C)NC(=O)CCC(=O)O,inactive,–
CCCOc1nn(C(=O)NS(=O)(=O)c2ccccc2C(=O)OC)c(=O)n1C,inactive,–
CN(C)[C@@H]1C(=O)C(C(N)=O)=C(O)[C@@]2(O)C(=O)C3=C(O)c4c(O)cccc4[C@@](C)(O)[C@H]3[C@H](O)[C@@H]12,–,11.1 µM (active)

# Molecular target: human Sirtuin 2 (SIRT2), SIRT2 (gene 22933) (UniProt Q8IXJ6)
# Assay: NVS_ENZ_hSIRT2: NovaScreen (NVS) Enzymatic Assay for human Sirtuin 2 (SIRT2) (AID 2283217)
# How it was run: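 Single-point duplicate screen at 25 uM, then concentration-response (max 50 uM) for chemicals passing threshold. Enzyme activity of recombinant human SIRT2 measured after 1 hr by fluorescence with mobility-shift separation of product; DMSO baseline.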
SMILES,outcome,AC50
O=C(O)c1cc(Oc2ccc(C(F)(F)F)cc2Cl)ccc1[N+](=O)[O-],inactive,–
CC[C@H](C)[C@H]1O[C@]2(C=C[C@@H]1C)C[C@@H]1C[C@@H](C/C=C(\C)[C@@H](O[C@H]3C[C@H](OC)[C@@H](O[C@H]4C[C@H](OC)[C@@H](NC)[C@H](C)O4)[C@H](C)O3)[C@@H](C)/C=C/C=C3\CO[C@@H]4[C@H](O)C(C)=C[C@@H](C(=O)O1)[C@]34O)O2,–,25 µM (active)
FC(F)C(F)(F)OCC(Cn1cncn1)c1ccc(Cl)cc1Cl (stereo not drawn),–,14.6 µM (active)

# Molecular target: human Sirtuin 1 (SIRT1), SIRT1 (gene 23411) (UniProt Q96EB6)
# Sequence (Q96EB6 whole entry, looked up): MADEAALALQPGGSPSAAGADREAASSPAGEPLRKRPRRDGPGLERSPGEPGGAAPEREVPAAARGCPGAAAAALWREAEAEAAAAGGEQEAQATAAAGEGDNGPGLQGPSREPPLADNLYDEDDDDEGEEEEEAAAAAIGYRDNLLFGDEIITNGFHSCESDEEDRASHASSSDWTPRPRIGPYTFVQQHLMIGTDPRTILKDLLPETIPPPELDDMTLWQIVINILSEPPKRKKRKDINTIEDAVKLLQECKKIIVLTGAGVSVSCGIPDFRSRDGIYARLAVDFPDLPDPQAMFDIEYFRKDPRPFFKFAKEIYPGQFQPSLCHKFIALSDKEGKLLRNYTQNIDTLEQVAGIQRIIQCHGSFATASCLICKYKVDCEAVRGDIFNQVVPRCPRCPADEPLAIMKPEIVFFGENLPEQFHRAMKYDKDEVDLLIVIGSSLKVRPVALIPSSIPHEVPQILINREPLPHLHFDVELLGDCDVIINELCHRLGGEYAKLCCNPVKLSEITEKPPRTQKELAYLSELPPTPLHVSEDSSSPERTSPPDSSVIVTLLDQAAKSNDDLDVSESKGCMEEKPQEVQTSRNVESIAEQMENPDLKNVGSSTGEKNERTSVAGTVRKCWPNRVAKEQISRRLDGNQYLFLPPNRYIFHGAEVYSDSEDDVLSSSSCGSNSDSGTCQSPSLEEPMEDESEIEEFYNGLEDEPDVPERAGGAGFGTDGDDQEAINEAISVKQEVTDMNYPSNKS
# Assay: NVS_ENZ_hSIRT1: NovaScreen (NVS) Enzymatic Assay for human Sirtuin 1 (SIRT1) (AID 2283219)
# How it was run: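 Cell-free recombinant SIRT1 with a fluorescent substrate; substrate and product separated by electrophoretic mobility shift and read by fluorescence intensity, 1 h after dosing. Primary screen at 25 uM in duplicate; hits re-run in concentration-response up to 50 uM, relative to DMSO.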
SMILES,AC50,outcome
COP(=O)(OC)OC(Br)C(Cl)(Cl)Br (stereo not drawn),15.8 µM (active),–
CC[C@H](C)[C@H]1O[C@]2(C=C[C@@H]1C)C[C@@H]1C[C@@H](C/C=C(\C)[C@@H](O[C@H]3C[C@H](OC)[C@@H](O[C@H]4C[C@H](OC)[C@@H](NC)[C@H](C)O4)[C@H](C)O3)[C@@H](C)/C=C/C=C3\CO[C@@H]4[C@H](O)C(C)=C[C@@H](C(=O)O1)[C@]34O)O2,–,inactive
N#CSCSC#N,11.3 µM (active),–

# Molecular target: human Sirtuin 3 (SIRT3), SIRT3 (gene 23410) (UniProt Q9NTG7)
# Assay: NVS_ENZ_hSIRT3: NovaScreen (NVS) Enzymatic Assay for human Sirtuin 3 (SIRT3) (AID 2283222)
# How it was run: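 Cell-free enzyme assay with recombinant protein and fluorescent substrate, product separated by electrophoretic mobility shift; read 1 hour after dosing. Screened in duplicate at 25 uM, then singleton concentration-response up to 50 uM; loss of signal versus DMSO.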
SMILES,outcome,AC50
COc1ccc(C(=CC(=O)N2CCOCC2)c2ccc(Cl)cc2)cc1OC,inactive,–
CC[C@H](C)[C@H]1O[C@]2(C=C[C@@H]1C)C[C@@H]1C[C@@H](C/C=C(\C)[C@@H](O[C@H]3C[C@H](OC)[C@@H](O[C@H]4C[C@H](OC)[C@@H](NC)[C@H](C)O4)[C@H](C)O3)[C@@H](C)/C=C/C=C3\CO[C@@H]4[C@H](O)C(C)=C[C@@H](C(=O)O1)[C@]34O)O2,–,1.25 µM (active)
CC(C)[C@H](C(=O)O[C@H](C#N)c1cccc(Oc2ccccc2)c1)c1ccc(Cl)cc1,inactive,–
C[Si](Cn1cncn1)(c1ccc(F)cc1)c1ccc(F)cc1,inactive,–
FC(F)C(F)(F)OCC(Cn1cncn1)c1ccc(Cl)cc1Cl (stereo not drawn),–,25 µM (active)
N#CSCSC#N,inactive,–
